# A selection: hits, their analogues and other compounds. The true share with any hit is near 8.9%.
# D3 antag: D3 dopamine receptor (human) antagonism; 2.5% of 360,000 active; AID 652054; D3R cells, DiscoveRx beta-arrestin luminescence, antagonist mode; stronger effect = lower value; max response, negative = inhibition, %; in the data active means max response below about -50%; inconclusive means no clear call, values can overlap the other calls; further: on the % scale 0 is the no-effect control and ±100 the full control effect
# Target sequence (P35462 whole entry, looked up): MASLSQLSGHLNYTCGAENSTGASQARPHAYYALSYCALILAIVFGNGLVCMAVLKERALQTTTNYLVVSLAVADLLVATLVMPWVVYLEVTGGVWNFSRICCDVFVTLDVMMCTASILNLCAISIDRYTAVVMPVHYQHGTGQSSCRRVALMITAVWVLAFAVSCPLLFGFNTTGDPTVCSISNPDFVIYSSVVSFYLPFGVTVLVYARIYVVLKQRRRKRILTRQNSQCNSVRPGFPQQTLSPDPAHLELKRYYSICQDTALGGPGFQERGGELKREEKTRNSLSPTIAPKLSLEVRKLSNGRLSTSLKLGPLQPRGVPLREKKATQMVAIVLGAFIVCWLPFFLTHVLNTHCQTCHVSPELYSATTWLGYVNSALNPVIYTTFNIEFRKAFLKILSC
#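 Cells expressing the human receptor were seeded at 1500 cells/well, incubated overnight at 37 degrees C in 5% CO2, then exposed to library compounds with dopamine controls for 90 minutes at 37 degrees C before luminescent detection.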
# D3 ag: D3 dopamine receptor (human) agonism | P35462 | D3R DiscoveRx beta-arrestin cells, luminescence, 90 min | max activation, % | 0.58% of 410,000 active; in the data active means max activation above about 30%; further: 0% is about no effect
#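 Agonist mode: compounds and dopamine controls were applied to plated cells for 90 min at 37 degrees C after an overnight attachment at 1500 cells/well. Luminescent read-out followed 30 - 60 minutes at room temperature with DiscoveRx detection reagent.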
# KB-V1 MDR tox: KB-V1 MDR subline cytotoxicity; 3.4% of 400,000 active; KB-V1 MDR cells viability, CellTiter-Glo, 72 h; Potency, µM (highest dose often 46.1 µM), most hits filed as cytotoxic; AID 1347076; further: potency means the concentration at half of the fitted maximal effect; on the % scale 0 is the no-effect control and ±100 the full control effect; nearly all actives have a fitted effect of over 60% in size
#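 Compound-treated KB-V1 multidrug-resistant cells, 72 h, 37 degrees C; viability by CellTiter-Glo. Fitted qHTS curves give the values.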
# KB-3-1 tox: kills parental KB-3-1 adenocarcinoma cells; KB-3-1 viability, CellTiter-Glo ATP luminescence, 72 h; Potency, µM (series often up to 46.1 µM), usual class: cytotoxic; 1.4% of 400,000 active; AID 1347075; further: potency means the concentration at half of the fitted maximal effect; on the % scale 0 is the no-effect control and ±100 the full control effect; nearly all actives have a fitted effect of over 60% in size
#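 72 h, 37 °C compound treatment of KB-3-1 parental cells; CellTiter-Glo added, 10 min, luminescence read. Data corrected against DMSO-only plates and normalized before curve fitting.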
# MCF10A rereplic: inducers of DNA re-replication in MCF 10A breast cells; MCF 10A DNA re-replication, Hoechst nuclear intensity, 48 h; AID 624296; 2.9% of 350,000 active; Potency, µM (series often up to 46.1 µM), inactives show top-dose activity, positive = re-replication, most hits filed as activators; further: potency means the concentration at half of the fitted maximal effect; % of control where 0% means no effect; nearly all actives have a fitted effect of over 50% in size
# SW480 rereplic: DNA re-replication induction in SW480 cells. AID 624297. SW480 DNA re-replication, Hoechst DNA content imaging, 48 h. 1.8% of 340,000 active. Potency, µM (titrated, usually from 46.1 µM), for inactives: at the top dose re-replication activation, hits mostly activators; further: potency means the concentration at half of the fitted maximal effect; % of control where 0% means no effect; nearly all actives have a fitted effect of over 55% in size
#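 250 cells/well; 23 nL cpd via pin tool; 48 hr, 37 C, 5% CO2; Hoechst 40 min; imager read of total nuclear intensity, ex 405/em 500-530 nm.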
# An asterisk follows results filed as active; i = inactive; ? = inconclusive; . = not tested or not shown; ! = not confirmed by another sample. Unless noted, the call rests on the fitted dose curve; in most records, active means well fitted curve in the direction sought with a large enough effect; inconclusive means small, poorly fitted or top-dose-only effect, or another doubt; inactive means no such curve, though single readings can be large; an effect the other way counts as inactive or inconclusive.
SMILES,D3 antag,D3 ag,KB-V1 MDR tox,KB-3-1 tox,MCF10A rereplic,SW480 rereplic
Cc1ccc(NC(=O)c2ccc(NC(=O)N3CCSc4nc(C)cc(C)c43)cc2)c(Cl)c1,.,1,i,i,.,.
CN1CCN(c2ccc(S(=O)(=O)N3CCCCC3)cc2NC(=O)c2ccc3ccccc3c2)CC1,-2,-7,10µM*,?,23µM*,?
Cc1csc(NC(=O)CCC(=O)N(CC(=O)NC2CCCC2)Cc2ccccc2)n1,13,9,i,i,8%,-2%
COc1ccc(C2CC(c3c(O)cc(C)oc3=O)=NCCS2)c(OC)c1 (centres undefined),?,-4,0.37µM*,0.29µM*,1.1µM*,?
COC(=O)c1ccc(CNC(=O)c2ccc(S(=O)(=O)N3CCCC(C)C3)cc2)cc1 (centres undefined),22,-3,16µM*,i,-1%,-5%
Cc1ccc(OCCN2CCN(C(=O)CCC(=O)Nc3nnc(C(C)C)s3)CC2)cc1,-20,33*,?,i,0%,-1%
CCC(=NCc1ccco1)c1c(C(F)(F)F)[nH]n(-c2nc3ccccc3s2)c1=O,-12,-6,21µM*,i,5%,-1%
O=C(O)CCc1ccc(-c2ccccc2)n1NC(=O)c1cccs1,-3,-9,i,i,-15%,23µM*
Cc1ccc(/C=N/NC(=O)NC2CCCCC2)o1,9,2,i,i,-2%,-6%
Cc1ccccc1Cn1c(SCc2ccc(C(=O)NCCc3ccccc3)cc2)nc2ccncc21,.,-22,i,i,.,.
CSc1ccc(CCNC(=O)c2cc3cc(S(=O)(=O)N4CCCCC4)ccc3n2C)cc1,.,10,.,.,.,.
CCc1cccc(OCC(=O)Nc2cc(Cl)ccc2-n2cncn2)c1,-5,5,i,i,?,4.6µM*
O=[N+]([O-])c1cc(Oc2cccnc2)cc([N+](=O)[O-])c1,23,1,i,i,0%,-3%
Cc1ccc(S(=O)(=O)N2CCC(C(=O)OC(C)C(=O)N3CCOCC3)CC2)cc1 (centres undefined),0,5,i,i,22%,-3%
Oc1ccc(Cl)cc1C=NCCc1ccccc1,-23,20,i,i,1%,-8%
CC(=O)c1c(C)[nH]c(C(=O)N2CC(C)CC(C)C2)c1C (centres undefined),2,-2,i,i,8%,24%
Cc1cccc(-c2noc(-c3cccnc3NCc3ccccc3Cl)n2)c1,.,0,i,i,.,.
CCOc1ccc(CCN2C(=S)N([C@@H](Cc3ccc(O)cc3)CN3CCCC3CN3C(=S)NC[C@@H]3Cc3ccc(O)cc3)C[C@@H]2CC(C)C)cc1 (some centres undefined),-68*,-44,i,?,?,-2%
Cc1ccc(NC(=O)C(=O)NCC(c2ccc3c(c2)OCO3)N2CCN(C)CC2)cc1C (centres undefined),.,-3,i,i,.,.
CCOC(=O)C1=C(CN2CCOCC2)NC(=O)NC1c1cc(C)ccc1C (centres undefined),-9,2,?,i,-3%,-5%
COc1ccc(C(=O)N2CCN(c3cccc(Cl)c3)CC2)c(OC)c1,-10,6,?,15µM*,18µM*,?
O=c1oc2ccccc2nc1/C=C(O)/C=C\c1ccccc1,-55*,2,i,i,?,3%
Cc1ccc(NC(=O)Nc2nnc(N3CCCC3)s2)c(C)c1,.,1,?,i,.,.
Cc1ccc(NC(=O)c2c(Cl)n(C)c3ccccc23)cc1,5,2,6.5µM*,?,?,?
CCc1ccc(CN2CCC(n3nccc3NC(=O)c3ccccc3Cl)CC2)cc1,-5,-6,18µM*,i,?,2%
Cc1ccccc1OCC(=O)Nc1sc2c(c1C#N)CC(C)(C)NC2(C)C,1,26,i,i,21µM*,?
